The source made the active and inactive calls. The calls were made as follows: active = hit-call score of the fitted dose curve at least 0.9, where 1 is the maximum; inactive = score below 0.9.
These compounds were tested against Transcription factor Sp1 (Homo sapiens) (UniProt P08047) (assay: ATG_Sp1_CIS: Attagene CIS-FACTORIAL HepG2 Assay for human Specificity Protein 1 (Sp1) (AID 2282961)). Settings: HepG2 Sp1 cis-reporter transcription, actives raise or lower the signal.
Method in brief: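 Chemicals are dosed onto HepG2 cells transfected with multiple cis-promoter reporter constructs, and after 24 h reporter RNA is reverse-transcribed, PCR-amplified and resolved by capillary electrophoresis for fluorescence quantitation; activity is scored up or down against DMSO.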

Sequence of Transcription factor Sp1 (Homo sapiens) (P08047 whole entry, looked up): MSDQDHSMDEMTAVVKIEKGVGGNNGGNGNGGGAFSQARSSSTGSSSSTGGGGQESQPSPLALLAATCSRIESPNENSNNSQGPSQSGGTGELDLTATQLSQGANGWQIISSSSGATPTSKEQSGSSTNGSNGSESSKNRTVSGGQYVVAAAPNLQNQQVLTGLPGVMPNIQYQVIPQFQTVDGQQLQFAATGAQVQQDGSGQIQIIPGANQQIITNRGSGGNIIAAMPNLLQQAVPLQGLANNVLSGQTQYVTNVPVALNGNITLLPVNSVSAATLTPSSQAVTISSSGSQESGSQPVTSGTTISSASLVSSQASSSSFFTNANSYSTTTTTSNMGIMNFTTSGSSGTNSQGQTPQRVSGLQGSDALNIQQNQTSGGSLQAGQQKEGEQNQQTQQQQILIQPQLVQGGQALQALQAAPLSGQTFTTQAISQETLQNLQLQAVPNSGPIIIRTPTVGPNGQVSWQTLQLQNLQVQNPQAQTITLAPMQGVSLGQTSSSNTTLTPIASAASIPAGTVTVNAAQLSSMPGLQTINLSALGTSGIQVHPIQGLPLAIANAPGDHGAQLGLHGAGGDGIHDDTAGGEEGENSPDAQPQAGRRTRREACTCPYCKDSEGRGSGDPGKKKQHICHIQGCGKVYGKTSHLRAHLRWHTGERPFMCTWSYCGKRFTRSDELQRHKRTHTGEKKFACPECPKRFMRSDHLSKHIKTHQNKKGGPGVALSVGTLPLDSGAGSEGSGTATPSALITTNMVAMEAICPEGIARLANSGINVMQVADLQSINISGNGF

SMILES | AC50 | outcome
COc1cc(-c2nc(NC(=O)c3cc4cc(C)cc(C)c4n3CC(=O)O)sc2CCC2CCCCC2)c(OC)cc1Cl | 2.83 µM (active) | –
CCCCCCCCCCCC(=O)OC | – | inactive
COCCOCCOC | – | inactive
CCCCCCCCCCO | – | inactive
CCOC(=O)C(C)(C)Oc1ccc(Cl)cc1 | – | inactive
CC(CO)OC(C)CO (centres undefined) (tested in a mixture with another compound) | – | inactive
CCc1c(C(=O)NN2CCCCC2)nn(-c2ccc(Cl)cc2Cl)c1-c1ccc(Br)cc1 | – | inactive
CNC(=O)[C@H]1O[C@@H](n2cnc3c(NCc4cc(Cl)ccc4OCc4cc(C)no4)ncnc32)[C@H](O)[C@@H]1N | – | inactive
C[Si]1(C)O[Si](C)(C)O[Si](C)(C)O[Si](C)(C)O1 | – | inactive
CCCCc1ccc2c(n1)[C@@H](c1ccc(OC)cc1C[C@H](C)C(=O)O)[C@H](C(=O)O)[C@H]2c1ccc2c(c1)OCO2 | – | inactive
O=C(O)CCCCC(=O)O | – | inactive
CCCCN(CCCC)CCCC | – | inactive
CN[C@H]1CC[C@@H](c2ccc(Cl)c(Cl)c2)c2ccc(S(N)(=O)=O)cc21 | – | inactive
Cc1cc(=O)[nH]c(=S)[nH]1 | – | inactive
Cc1nc(-c2ccc3c(c2)CCN(CCC2CCC(NC(=O)/C=C/c4ccc(F)cc4)CC2)CC3)no1 (centres undefined) | – | inactive
Cc1ccc(Cl)cc1 | – | inactive
NC(=O)Cn1c(=O)cc(CCN2CCN(c3nccc4sccc34)CC2)c2ccc(F)cc21 | – | inactive
Cc1ccccc1Cl | – | inactive
COc1cc(/C=C/C(=O)CC(=O)/C=C/c2ccc(O)c(OC)c2)ccc1O | 44.5 µM (active) | –
